Several values for one entry are separate records, joined by “and”; a condition that tells them apart may be missing. Equal values may be shown once. Out of some 16,000 compounds screened, about 5,800 (36%) were called active. About 23% were inconclusive and are not listed. This is one part of the list. Unmarked numbers belong to inactive results. The call rests on the fitted dose curve; in most records, active means well fitted curve in the direction sought with a large enough effect; inconclusive means small, poorly fitted or top-dose-only effect, or effect the other way; inactive means no such curve, though single readings can be large or run the other way.
Target: Cytochrome P450 2C19 (Homo sapiens) (UniProt P33261)
Test: Cytochrome panel assay with activity outcomes
Settings: recombinant CYP, pro-luciferin dealkylation, luminescence, p450-cyp2c19; series mostly up to 57.1 µM; activity, negative = inhibition: at the top concentration
On the % scale 0 is the no-effect control and ±100 the full control effect.

Chain of Cytochrome P450 2C19 (Homo sapiens) (P33261 whole entry, looked up): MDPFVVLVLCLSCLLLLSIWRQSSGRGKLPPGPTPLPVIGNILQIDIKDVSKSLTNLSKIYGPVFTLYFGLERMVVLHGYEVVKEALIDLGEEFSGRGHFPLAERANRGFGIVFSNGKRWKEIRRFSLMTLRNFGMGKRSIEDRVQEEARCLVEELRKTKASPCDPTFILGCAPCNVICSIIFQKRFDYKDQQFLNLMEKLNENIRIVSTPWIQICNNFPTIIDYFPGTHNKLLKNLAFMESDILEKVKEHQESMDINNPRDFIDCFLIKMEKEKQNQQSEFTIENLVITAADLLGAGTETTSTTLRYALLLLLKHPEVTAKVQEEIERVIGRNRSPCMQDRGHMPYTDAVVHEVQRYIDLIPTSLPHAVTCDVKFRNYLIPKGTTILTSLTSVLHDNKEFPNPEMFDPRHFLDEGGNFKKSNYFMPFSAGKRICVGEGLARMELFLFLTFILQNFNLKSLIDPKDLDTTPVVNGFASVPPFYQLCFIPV

SMILES | AC50 | activity, negative = inhibition
O=C(O)CCCSc1nc2ccccc2s1 | – | 20.2% [at 11.4 µM]
CCOC(=O)N1CCN(C(=O)C(C)SCc2ccccc2)CC1 (stereo unspecified) | – | -27.1%
O=C(O)[C@@H]1[C@@H]2C[C@@H]3[C@@H](OC(=O)[C@@H]31)[C@H]2Br | – | -11.8% [at 11.4 µM]
Cc1ccc(N(Cc2ccccc2)Cc2ccccc2)cc1 | 2 µM (active) | –
COCCn1c(=O)c(-c2cc(F)cc(F)c2)nc2cnc(N3CCOCC3)nc21 | – | 12.7%
COc1ccc(-c2coc3cc4oc(=O)cc(C)c4cc23)cc1F | 3.55 µM (active) | –
c1ccc(-c2ccc(N3CCCC4(CCNCC4)C3)cc2)cc1 | 15.8 µM (active) | –
CN1CCN(c2ncc3ncc(=O)n(CCc4ccccc4)c3n2)CC1 | 6.31 µM (active) | –
O=C(N/N=C/c1ccc(O)cc1)c1ccc(COc2cc(Cl)ccc2Cl)o1 | 4.47 µM (active) | –
Cc1cc(Oc2ccccc2)nc(NCc2ccccc2)n1 | 3.16 µM (active) | –
COc1ccc(C(=O)N2CCC[C@@]3(CCN(Cc4ccccc4)C3)C2)cc1 | – | -23.1%
COc1ccc(CNc2cc(-c3ccccc3CN(C)C)ncn2)c(OC)c1 | – | 4.98%
Cc1cc(NC(=O)NC(=O)c2ccc(F)cc2F)n[nH]1 | 11.2 µM (active) | –
CCN(CC)C(=O)C(=O)N/N=C/c1cccc(Br)c1 | 22.4 µM (active) | –
CCOCC(=O)Nc1cc(-c2cn3cccnc3n2)ccc1C | – | 29.5%
CCCNC(=O)N1N=C(c2ccc(N)cc2)c2cc3c(cc2[C@H]1C)OCO3 | – | -37.3%
CC(=O)OC[C@@H]1O[C@@H](O/N=C2/C[C@@H](O)[C@@H](O)[C@@H]3[C@@H]4C(=O)N([C@@H](C)c5ccccc5)C(=O)[C@H]4CC[C@@H]23)[C@H](OC(C)=O)[C@H](OC(C)=O)[C@@H]1OC(C)=O | – | 23% [at 11.4 µM]
COc1ccc2c(c1)CCc1sc(NC(=O)c3ccc(C)cc3)nc1-2 | 3.55 µM (active) | –
COc1ccc(-c2cc3ccccc3n2CC(O)CNCCO)cc1 (stereo unspecified) | 14.1 µM (active) | –
CCN1CCN(CC(=O)N2c3ccccc3CC2C)CC1 (stereo unspecified) | – | -27.5%
O=C(NCc1cccnc1)[C@@H]1[C@@H](C(=O)O)[C@H]2CC[C@@H]1O2 | – | 23.6% [at 11.4 µM]
O=C(CS(=O)(=O)c1cccc(Cl)c1)Nc1ccccc1Cl | 2.51 µM (active) | –
CC(C)=CCC/C(C)=C/CO/N=C1/C[C@@H](O)[C@@H](O)[C@@H]2[C@H]3C(=O)N(c4ccc(F)cc4F)C(=O)[C@@H]3CC[C@H]12 | – | -33.8% [at 11.4 µM]
CNc1nc(-c2ccoc2)nc2ccccc12 | – | -19.4%
CN(C)C(=O)c1ccc(-c2cc(N(C)Cc3ccco3)ncn2)cc1 | – | -41.6%
O=C1c2ccccc2C2=Nc3ccccc3SC(c3ccccc3F)C12 (stereo unspecified) | 1.58 µM (active) | –

SMILES | AC50 | activity, negative = inhibition
COC(Cc1nnc(SC)n1-c1ccccc1)OC | – | -17%
O=C(c1cc(-c2ccc(Cl)cc2Cl)on1)N1CCN(C(=O)c2ccco2)CC1 | 3.16 µM (active) | –
Nc1ccc(Sc2cnn(-c3ccccc3)c(=O)c2Cl)cc1 | 0.1 µM (active) | –
O=C(O)c1ccccc1-c1ccccc1C(=O)Nc1ccc2c(c1)Cc1cc(F)ccc1-2 | – | -34% [at 11.4 µM]
CC(C)NC(=O)N1CC[C@@]2(CCCN(C(=O)c3cc(C(F)(F)F)cc(C(F)(F)F)c3)C2)C1 | – | 30.6%
O=C(Cc1ccc(-n2c(=O)[nH]c3ccccc3c2=O)cc1)N1CCN(c2cccc(Cl)c2)CC1 | 8.91 µM (active) | –
Cc1cc2nc(C3CCCN(C(=O)NCc4ccccc4)C3)[nH]c2cc1C (stereo unspecified) | 20 µM (active) | –
COc1ccc(Oc2ncc3nc(-c4cc(F)cc(F)c4)c(=O)n(C)c3n2)cc1 | – | 0.472%
COc1cc(CNCc2cccs2)ccc1OCC(=O)NC(C)(C)C | 14.1 µM (active) | –
O=C(CS(=O)c1cccc(Cl)c1)Nc1ccccc1Cl (stereo unspecified) | 2.51 µM (active) | –
Oc1c(Cl)cc(CN(Cc2cc(Cl)c(O)c(Cl)c2)C2CCCCC2)cc1Cl | – | -4.32% [at 11.4 µM]
C[N+]1(NCC[N@@+]2(C)CCc3ccccc3C2)CCCCC1 | – | 13.4% [at 11.4 µM]
N#Cc1cccc(-c2cncnc2NCc2cccs2)c1 | 7.94 µM (active) | –
CCOc1ccc(/C=C2\C(=O)c3ccccc3OC2c2ccccc2)cc1 (stereo unspecified) | 1.12 µM (active) | –
N#C/C(=C/N1CCOCC1)c1ccccc1 | 4.47 µM (active) | –
COc1ccccc1CNc1nc(-c2ccc3c(c2)OCO3)nc2ccccc12 | 3.16 µM (active) | –
CC1CCN(C(=O)C2CCN(S(=O)(=O)c3cccc4nonc34)CC2)CC1 | 11.2 µM (active) | –
N/C(=N\O)c1cn([C@@H]2O[C@@H](CO)[C@H](O)[C@@H]2O)c2ncnc(NO)c12 | – | 14.4% [at 11.4 µM]
c1ccc(SCCc2ccncc2)cc1 | 447 nM (active) and 794 nM (active) | –
Cn1c(=S)c2[nH]c(SCCN3CCCC3)nc2n(C)c1=O | – | 57% [at 11.4 µM]
Nc1nc(SCC(=O)O)[nH]c(=O)c1N | – | 25.5% [at 11.4 µM]
CC1CCN(C(=O)c2ccc(COc3ccccc3Cl)o2)CC1 | 8.91 µM (active) | –
CS(=O)(=O)Nc1cccc(-c2cncnc2Nc2ccccc2)c1 | – | -23.9%
Cn1c(-c2ccccc2)cnc1N | – | -26.7%
CS(=O)(=O)Nc1ccc(Nc2c3ccccc3nc3ccccc23)cc1 | – | -0.835% [at 11.4 µM]
